Compounds with a hit are over-represented: about 4.7% of the library has one in this group of screens.
MPTP block = mitochondrial permeability transition pore inhibitors, primary screen, biochemical, isolated mouse mitochondria, absorbance; Ca2+ swelling absorbance, 30 min; inhibition, % at 10 µM; 1.4% of 360,000 active;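 active means inhibition of 50% or more, scaled per plate between neutral and stimulator controls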;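 further: 0% = DMSO wells given calcium and 100% = 1 mM EGTA wells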
KLK7 zymogen act = proKLK7 zymogen activators, primary screen, biochemical, fluorescence intensity; Kallikrein-7 (Homo sapiens), P49862; activation, % at 7 µM; 0.9% of 370,000 active; purified proKLK7, EDANS-DABCYL substrate fluorescence; 100% is mature enzyme control, 0% vehicle;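 active means activation above the mean of all tested compounds plus 3 SD, computed per campaign excluding outliers beyond control limits, cut at about 13% in these data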
ADAM17 inh = ADAM17 inhibitors, primary screen, biochemical, QFRET. 0.83% of 370,000 active. Disintegrin and metalloproteinase domain-containing protein 17 (Homo sapiens), P78536. inhibition, % at 6.95 µM. recombinant ADAM17, EDANS/DABCYL FRET peptide cleavage;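 active means inhibition above the mean of compounds lying between control limits plus 3 SD, set per campaign, cut at about 8.5% in these data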;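 further: 0% = DMSO-only wells as the low control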
Target sequence (P78536 215-824 limits assumed): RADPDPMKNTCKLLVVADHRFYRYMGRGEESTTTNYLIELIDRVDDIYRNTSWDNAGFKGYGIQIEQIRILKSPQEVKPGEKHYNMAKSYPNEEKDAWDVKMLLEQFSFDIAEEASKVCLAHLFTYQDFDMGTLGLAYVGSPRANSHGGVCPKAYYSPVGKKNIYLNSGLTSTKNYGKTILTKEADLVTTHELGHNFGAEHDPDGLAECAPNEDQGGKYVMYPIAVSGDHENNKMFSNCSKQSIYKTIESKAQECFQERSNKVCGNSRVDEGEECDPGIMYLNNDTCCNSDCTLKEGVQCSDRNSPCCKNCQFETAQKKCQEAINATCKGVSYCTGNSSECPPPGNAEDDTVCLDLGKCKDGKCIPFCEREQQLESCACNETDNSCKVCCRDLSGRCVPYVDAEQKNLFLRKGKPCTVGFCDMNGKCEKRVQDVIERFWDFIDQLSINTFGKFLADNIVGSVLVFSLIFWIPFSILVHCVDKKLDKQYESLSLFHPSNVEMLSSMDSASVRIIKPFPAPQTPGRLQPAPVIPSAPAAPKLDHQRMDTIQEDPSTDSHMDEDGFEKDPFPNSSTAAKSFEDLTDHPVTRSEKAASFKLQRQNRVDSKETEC
Pemphigus Ab inh = inhibitors of pemphigus antibody binding to DSG3, primary screen, biochemical, bead-based, flow cytometry, scFv-GFP. 0.48% of 310,000 active. binding (percent of control), % at 10 µM. DSG3-coupled beads, scFv-anti-DSG3-GFP binding; hits give low values;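 active means binding more than 3 SD below its plate's average and above zero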;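 further: hits lower antibody fragment binding to DSG3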
ADAM10 inh = human ADAM10 inhibitors, primary screen, biochemical, QFRET, HTS; Disintegrin and metalloproteinase domain-containing protein 10 (Homo sapiens), O14672; recombinant ADAM10, EDANS/DABCYL FRET peptide cleavage, 3 h; 0.62% of 370,000 active; inhibition, % at 7 µM;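 active means inhibition above a per-campaign cutoff equal to the mean of compounds falling between control-based bounds plus 3 SD, cut at about 20% in these data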;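 further: 0% = DMSO wells while the 100% control is not disclosed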
rCAG binder = binders of r(CAG) RNA repeats, primary screen, biochemical, fluorescence | r(CAG) RNA repeat, TO-PRO-1 dye displacement fluorescence | inhibition, % at 3 µM | 1.3% of 370,000 active | AID 651821, 2012;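 active means inhibition above the plate cutoff, the mean of all test compounds on that plate plus 3 SD, cut at about 35% in these data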;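 further: 0% = DMSO alone and 100% = 100 µM mitoxantrone as full dye displacement; higher means more dye released from RNA so lower well fluorescence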
rCAG binder conf = small molecules binding CAG repeat RNA – biochemical, fluorescence, confirmation | shares compounds with rCAG binder | r(CAG) RNA repeat, TO-PRO-1 dye displacement fluorescence | inhibition, % at 3 µM | 70% of 4,300 active | AID 652065, 2013;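 active means inhibition above a per-plate cutoff, the mean inhibition of sample wells plus 3 SD, cut at about 35% in these data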;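 further: loss of TO-PRO-1 fluorescence as compound displaces dye from 1x1 AA loop RNA; 0% = DMSO only wells and 100% = 100 µM mitoxantrone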
DNA CAG counter = displacement of TO-PRO-1 from CAG DNA duplex, counter-screen for rCAG RNA repeat binder project, biochemical, fluorescence, TO-PRO-1 dye, d(CAG) DNA oligo; shares compounds with rCAG binder; d(CAG) DNA oligo TO-PRO-1 dye displacement; inhibition, % at 3 µM; 94% of 4,300 active; AID 652068, 2013;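 active means inhibition above its plate's cutoff, the mean test-well inhibition plus 3 SD, cut at about 4.8% in these data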;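 further: 0% = DNA dye mix with DMSO and 100% = 100 µM mitoxantrone; hits displace the dye from DNA and so lower well fluorescence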
DNA CAG DR = inhibitors of DNA CAG/GTC TO-PRO-1 complex, dose response, counter-screen for rCAG RNA repeat binder project, biochemical, fluorescence, TO-PRO-1 dye. 20% of 250 active. IC50, µM. DNA CAG/GTC duplex TO-PRO-1 dye displacement fluorescence. shares compounds with rCAG binder. AID 686960, 2013; in the data active means IC50 below about 10 µM
Numbers without * were called inactive; i = inactive; / = no result given.

SMILES | MPTP block | KLK7 zymogen act | ADAM17 inh | Pemphigus Ab inh | ADAM10 inh | rCAG binder | rCAG binder conf | DNA CAG counter | others
COc1ccc(/C=C2\SC(=S)NC2=O)cc1OS(=O)(=O)c1ccc(NC(C)=O)cc1 | 0.4 | -0.6 | -1.1 | / | 5.2 | 87.8* | 77.9* | 35.4*
O=c1cc(-c2ccc(O)c(-c3c(O)cc(O)c4c(=O)cc(-c5ccc(O)cc5)oc34)c2)oc2cc(O)cc(O)c12 | 14.1 | 0.1 | 6.2 | 99.8 | 14.3 | 92.3* | 78.7* | 52.8*
O=C(Nc1cc(Br)ccc1O)c1cc(-c2ccco2)on1 | 3.0 | 0.0 | -1.4 | 107.8 | 4.9 | 42.5* | 42.0* | 19.1*
CN(C)C(=O)c1cccc(-c2cnc3c(NC=O)cc(-c4ccccc4Cl)cn23)c1 | 0.2 | 2.0 | -15.6 | / | -40.0 | 5.8 | / | /
COc1ccc(-c2cc(C(=O)NC(Cc3cc4ccccc4[nH]3)C(=O)O)c(C)o2)cc1OC (centres undefined) | 0.0 | -0.9 | -2.1 | 85.0 | -3.0 | 49.1* | 49.8* | 15.4*
O=C(COC(=O)Cc1ccc(Cl)cc1)Nc1ccc(OC(F)F)cc1 | 2.9 | -0.3 | 1.6 | 102.0 | 2.8 | -2.5 | / | /
Cc1ccc(NC(=O)N2CCC(c3nc4ccc(Cl)cc4[nH]3)CC2)cc1F | / | -0.2 | 3.6 | / | 8.3 | 3.1 | / | /
O=c1c2ccccc2nc2sc(Nc3cccc(Cl)c3)nn12 | 0.5 | 0.4 | -3.8 | 98.0 | -1.4 | 3.6 | / | /
Cc1ccc(S(=O)(=O)/N=C2/NC(=O)/C(=C\c3ccco3)S2)cc1 | -3.5 | -0.2 | -3.4 | 115.4 | -7.5 | 69.0* | 42.7* | 11.3*
CC(C)(C)NC(=O)CN(C(=O)CCC(=O)Nc1nccs1)c1ccccc1F | -0.9 | -0.8 | -2.5 | 104.2 | -19.2 | 1.3 | / | /
C[C@H](CO)N1C[C@H](C)[C@@H](CN(C)S(=O)(=O)c2ccccc2)Oc2c(NC(=O)C3CCCCC3)cccc2C1=O | 0.7 | 0.8 | -3.0 | 101.6 | -3.9 | -2.1 | / | /
CC1(C(=O)NS(=O)(=O)c2ccc(Cl)s2)CCN1C(=O)Cc1ccc(Cl)cc1Cl (centres undefined) | 0.7 | -0.1 | 0.3 | / | -8.6 | 39.8* | 40.3* | 11.2*
CCc1ccc(/C=C/C(=O)C2C(=O)c3ccccc3C2=O)cc1 | -4.1 | -0.6 | 1.6 | 109.3 | 8.9 | 64.4* | 78.6* | 38.7*
COc1ccc(CNC(=O)CC2C[C@H](C(=O)N3CCCCC3)[C@@]3(C)c4[nH]c5ccccc5c4CCN3C2=O)cc1OC (some centres undefined) | 3.5 | 0.4 | -6.1 | 104.4 | -11.0 | -0.5 | / | /
COc1ccc(OC)c(/C=C2\SC(=S)N(NS(=O)(=O)c3ccc(C)cc3)C2=O)c1 | 5.2 | 0.2 | -1.5 | 90.3 | 7.0 | 84.4* | 87.4* | 51.8*
COc1ccccc1NS(=O)(=O)c1cc([N+](=O)[O-])ccc1N/N=C/c1c[nH]c2ccccc12 | 2.7 | 0.4 | 0.0 | 150.6 | 8.8 | 74.4* | 71.2* | 35.6*
CCOc1ccc(-n2c(SCC(=O)Nc3ccc(S(=O)(=O)Nc4cc(C)nc(C)n4)cc3)nnc2-c2ccc(OC)cc2)cc1 | / | 0.6 | 2.5 | / | 0.9 | 41.3* | 44.1* | 14.6*
CCCCCCCCN1C(=O)[C@@H](CC(=O)NCCCCc2ccccc2)C[C@@]2(C(=O)OC)C1=C[C@H](C1CCCC1)O[C@@H]2C | / | 0.1 | -5.4 | / | -8.7 | 0.8 | / | /
COc1ccc2nc(N/C(=N/S(=O)(=O)c3cccs3)c3ccccc3Cl)sc2c1 | -0.1 | 0.7 | 3.6 | 99.0 | -0.9 | 47.7* | 41.3* | 13.2*
Fc1ccc(-c2nc3ccc(Cl)cn3c2Cc2ccccc2C(F)(F)F)cc1 | 0.5 | -0.7 | -8.1 | / | -21.5 | 38.3* | 23.1 | 2.6
Cc1ccc(-n2c(=S)sc3c(=O)n(-c4ccccc4C)c(SCC(=O)O)nc32)cc1C | 1.7 | -0.2 | 0.1 | 111.0 | 3.5 | 41.2* | 67.6* | 28.4*
COc1ccccc1C1C(C(=O)c2cc3ccccc3o2)=C(O)C(=O)N1c1cc(C)on1 (centres undefined) | -3.1 | 2.7 | -1.0 | 131.1 | -19.6 | 34.5 | / | /
CSc1ccccc1NC(=S)Nc1ccc(S(N)(=O)=O)cc1 | 3.8 | -0.1 | -1.6 | 98.8 | -9.9 | -0.6 | / | /
CCCCCn1c(=NC(C)=O)c(C#N)cc2c(=O)n3ccccc3nc21 | -0.4 | 6.2 | -181.3 | 97.9 | i | 7.1 | / | /
Cc1ccc(Oc2ccc(NS(=O)(=O)c3cccc(C(=O)O)c3)cc2)cc1 | 1.3 | 0.1 | 0.3 | 128.0 | 3.5 | 38.0* | 38.4* | 10.4*
SMILES | MPTP block | KLK7 zymogen act | ADAM17 inh | Pemphigus Ab inh | ADAM10 inh | rCAG binder | rCAG binder conf | DNA CAG counter | others
CC(=O)Nc1ccc(S(=O)(=O)Nc2cccc(C(=O)Nc3ccccc3C(=O)O)c2)cc1 | -0.4 | 0.9 | -2.1 | 100.7 | 1.6 | 47.0* | 17.9 | 4.7*
O=C(NCc1nc2ccccc2[nH]1)C1=C[C@@H](c2ccccc2)C[C@@H](OCCCCO)O1 | 2.0 | 0.2 | -2.0 | 100.6 | 0.6 | -4.8 | / | /
C[C@@H]1CN([C@@H](C)CO)C(=O)CCCn2cc(nn2)CO[C@H]1CN(C)C(=O)Nc1cccc(Oc2ccccn2)c1 | / | 0.6 | -4.9 | / | -14.8 | -2.7 | / | /
CC(C(=O)Nc1ccc(O)cc1C(=O)O)N1C(=O)/C(=C\c2cccs2)SC1=S (centres undefined) | -1.2 | -0.2 | 2.3 | 86.5 | -1.9 | 80.1* | 79.8* | 41.0*
CCOc1ccc(N2CC(C(=O)Nc3ccc(S(=O)(=O)Nc4ncccn4)cc3)CC2=O)cc1 (centres undefined) | 0.0 | 0.2 | 0.4 | 114.6 | 0.7 | 9.3 | / | /
O=c1ccc2cc3c([nH]c4ccc(Br)cc43)oc-2c1O | 11.9 | 5.0 | 4.3 | 70.1 | 17.1 | 100.4* | 91.7* | 68.0*

From PubChem BioAssay
